High-throughput results deposited in PubChem BioAssay by several laboratories.
hgDAF12 agonist – H. glycines DAF-12 receptor agonists, primary screen, cell-based, luminescence, HEK293, GAL4 fusion, UAS-luciferase. Nuclear hormone receptor DAF-12 (Heterodera glycines), GAL4 fusion. HEK293 GAL4-hgDAF12 UAS-luciferase reporter, agonist luminescence; normalized to butyrate control. activation, % at 6.8 µM. hit rate 1.8% among 370,000;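 active = activation above a cutoff set at the mean of all screened compounds plus 3 SD, cut at about 10% in these data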
DAX1 inh-1 – DAX1 (NR0B1) inhibitors on StAR promoter, primary screen, cell-based, luminescence, SF-1 (NR5A1), full-length DAX-1; inhibition, % at 6.8 µM; hit rate 1.1% among 370,000; HEK293T StAR-luciferase reporter, SF-1/DAX-1 repression relief;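 active = inhibition above the mean over all tested compounds plus 3 SD, cut at about 3.6% in these data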;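 also: higher inhibition means more luminescence from relief of DAX-1 repression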
hcDAF-12 act – H. contortus DAF-12 nuclear receptor activators, primary screen, cell-based, luminescence, HEK293, lit1-tk-luc reporter; HEK293 hcDAF-12 lit1-tk-luc reporter; 0% DMSO, 100% Δ7-dafachronic acid; activation, % at 6.8 µM; hit rate 1.4% among 370,000; AID 652067, 2013;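 active = activation above the mean of all tested compounds plus 3 SD, cut at about 5.5% in these data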
NR1D1 modulator – modulators of Rev-erb alpha DNA binding, primary screen, biochemical, FITC-DNA, fluorescence polarization, uHTS; Rev-erbα–FITC-DNA binding, 90 min; activity, % at 10 µM; hit rate 0.79% among 370,000; AID 1259318, 2017;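 active = activity above about 14%, limit read from the data; passing the limit was not always enough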
DAX1 inh-2 – DAX1 (NR0B1) inhibitors, primary screen, cell-based, HEK293, Gal4-DAX1, luciferase luminescence; Nuclear receptor subfamily 0 group B member 1 (Homo sapiens), P51843; HEK293 Gal4-DAX1 luciferase reporter; inhibition, % at 6.75 µM; hit rate 0.99% among 340,000; AID 504766, 2011;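 active = inhibition above the mean over all tested compounds plus 3 SD, cut at about 4.2% in these data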;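 also: inhibition shows as a rise in luminescence from relieved DAX1 repression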
ssDAF-12 act – S. stercoralis DAF-12 nuclear receptor activators, primary screen, cell-based, luminescence, HEK293, GRIP1 co-expression, lit1-tk-luc | Nuclear hormone receptor DAF-12 (Strongyloides stercoralis) | activation, % at 6.8 µM | hit rate 1% among 370,000 | HEK293 ssDAF-12/GRIP1 lit1-tk-luc reporter; % of 3 µM dafachronic acid response;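 active = activation above the mean over all tested compounds plus 3 SD, cut at about 0.9% in these data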
DAX1 inh confirm – DAX1 (NR0B1) inhibitors relieving SF-1 repression, confirmation, cell-based, luminescence, HEK293T, full-length DAX-1, SF-1 activated StAR promoter; shares compounds with DAX1 inh-1; HEK293T StAR-promoter luciferase reporter, SF-1/DAX-1 repression; inhibition, % at 6.8 µM; hit rate 87% among 2,400; AID 652134, 2013;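 active = inhibition above the average of every tested compound plus 3 SD, cut at about 3.8% in these data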
Target sequence (P51843 whole entry, looked up): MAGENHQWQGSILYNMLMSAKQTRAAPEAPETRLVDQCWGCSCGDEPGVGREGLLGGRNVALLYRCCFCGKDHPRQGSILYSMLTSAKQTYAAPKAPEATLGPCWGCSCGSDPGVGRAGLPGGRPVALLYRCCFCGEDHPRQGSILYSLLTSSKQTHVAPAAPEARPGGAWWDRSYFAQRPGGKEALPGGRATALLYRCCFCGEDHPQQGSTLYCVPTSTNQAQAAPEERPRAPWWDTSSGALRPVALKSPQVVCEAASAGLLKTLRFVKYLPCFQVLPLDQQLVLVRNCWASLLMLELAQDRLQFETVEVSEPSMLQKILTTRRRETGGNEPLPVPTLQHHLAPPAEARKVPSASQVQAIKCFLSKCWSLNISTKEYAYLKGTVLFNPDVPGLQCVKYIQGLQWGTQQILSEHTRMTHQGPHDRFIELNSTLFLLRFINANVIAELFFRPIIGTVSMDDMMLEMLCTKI
SF1 mutant ctr – StAR reporter signal changes without DAX1, counter-screen for DAX1 inhibitor project, cell-based, luminescence, AF-2 mutant SF-1, transactivation; shares compounds with DAX1 inh-1; HEK293 StAR-luciferase, SF-1 AF2 mutant; inhibition, % at 6.8 µM; hit rate 78% among 2,400; AID 652136, 2013;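 active = inhibition above the mean of all tested compounds plus 3 SD, cut at about 3% in these data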
LXR ag – LXR agonists, Gal4 luciferase reporter, confirmation, counter-screen for hcDAF-12 agonist project, cell-based, luminescence, HEK293, H. contortus campaign; shares compounds with hcDAF-12 act; 3,400 tested, under 10 active; HEK293 Gal4-LXR tk-luc reporter, 24 h; normalized: DMSO 0%, positive control 100%; AID 743027, 2013; activation, % at 6.8 µM;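 active = mean percent activation of the reporter above a cutoff set as the average over tested compounds plus their standard deviation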
hcDAF12 ag – H. contortus DAF-12 receptor agonists, confirmation, cell-based, luminescence, HEK293, lit1-tk-luc, triplicate. shares compounds with hcDAF-12 act. activation, % at 6.8 µM. HEK293 hcDAF-12 lit1-tk-luc reporter; % of Δ7-dafachronic acid response. hit rate 61% among 3,400;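 active = mean activation across triplicate tests above the threshold derived from the earlier primary screen, cut at about 5.5% in these data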
hgDAF12 ag – H. glycines DAF-12 receptor agonists, confirmation, cell-based, luminescence, HEK293, GAL4-LBD fusion | shares compounds with hgDAF12 agonist | HEK293 GAL4-hgDAF12 luciferase reporter, agonist mode; percent of butyrate response | activation, % at 6.8 µM | hit rate 80% among 3,300 | AID 743050, 2013;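 active = mean activation over triplicate wells above the hit cutoff derived from the earlier primary screen, cut at about 11% in these data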
LXR ag 2 – LXR agonists, Gal4 luciferase reporter, confirmation, counter-screen for hgDAF-12 agonist project, cell-based, luminescence, HEK293, H. glycines campaign. shares compounds with hgDAF12 agonist. 24 h. activation, % at 6.8 µM. 3,300 tested, under 10 active. AID 743051, 2013;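 active = mean activation of the triplicate above a set limit carried over from the primary screen, none filed active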
Hits are given with their value; i = inactive; nt = not tested or not shown. Hits are enriched below; roughly 4.8% of the tested compounds scored in any of these assays.

SMILES | hgDAF12 agonist | DAX1 inh-1 | hcDAF-12 act | NR1D1 modulator | DAX1 inh-2 | ssDAF-12 act | DAX1 inh confirm | SF1 mutant ctr | hgDAF12 ag | LXR ag 2 | others
COc1ccc(/C=C/S(=O)(=O)NC2CCCC2)c(CNC(=O)OC(C)(C)C)c1 | i | i | i | i | nt | i | nt | nt | nt | nt
O=C(N1CCOCC1)N1CC[C@H]2[C@H](CCCN2Cc2ccccc2)C1 | i | i | i | i | nt | i | nt | nt | nt | nt
CCC(=O)Nc1ccc2c(c1)ncn2-c1ccc(C)cc1 | 13.4 | 7.4 | i | i | i | i | 9.0 | 5.5 | 11.0 | i
CC(C)(C)Nc1ncnc2c1cnn2-c1ccccc1 | 16.5 | 9.0 | i | i | i | i | 15.5 | 4.7 | 11.7 | i
C/C(=N\Nc1cccc2cccnc12)c1ccc[nH]1 | 20.5 | 7.5 | 10.1 | i | i | 1.3 | 14.0 | 5.2 | 17.6 | i | LXR ag=i;hcDAF12 ag=9.9
O=C(Nc1ccccc1)c1ccc(-c2ccc(F)cc2)s1 | 13.3 | 7.1 | i | i | i | 1.0 | 11.3 | 7.0 | 17.6 | i
CC1=CN2C(=N)/C(=C/c3ccc(Sc4ccc(C)cc4)o3)C(=O)N=C2S1 | i | i | i | i | i | i | nt | nt | nt | nt
CN1Cc2nnn(Cc3ccccc3)c2-c2ccccc2S1(=O)=O | i | i | i | i | nt | i | nt | nt | nt | nt
CC(=O)c1sc(NC(=O)c2cccc(C)c2)nc1C | 20 | 4.6 | i | i | 7.0 | i | 5.9 | 5.4 | 15 | i
O=C(CSc1cnc2ccccc2n1)c1ccc(F)cc1 | 19 | 5.4 | 9.2 | i | i | 1.1 | 7.3 | 4.4 | 17 | i | LXR ag=i;hcDAF12 ag=i
CCCCNC(=O)C1CCCN1C(=O)Nc1cccc(C)c1 (stereo not given) | i | i | i | i | nt | i | nt | nt | nt | nt
CCOCc1c(C(=O)N2CCN(CCOc3ccc(Cl)cc3)CC2)oc2ccccc12 | i | i | i | i | i | i | nt | nt | nt | nt
O=C(Nc1ccccc1Cl)c1ccc2c(=O)n3c(nc2c1)CCC3 | 14.5 | 11.7 | i | i | i | i | 8.8 | 5.0 | 14.0 | i
O=C1CC(c2ccccc2)=NO1 | i | i | i | i | i | i | nt | nt | nt | nt
CC(C)c1ccc(NC(=O)c2csnn2)cc1 | 13 | 4.7 | i | i | i | 1.1 | 12 | 6.6 | 13 | i
Cc1ccc(-c2nnc(SCC(=O)Nc3ccc(OCc4ccccc4)cc3)n2-c2ccc(Cl)cc2)cc1 | i | i | i | i | nt | i | nt | nt | nt | nt
O=C(O)c1ccc(N/N=C/c2cc3ccccc3nc2Cl)cc1 | 17 | 5.4 | 5.6 | i | 4.3 | i | 14 | 5.7 | 12 | i
O=C(NC1CCCCN(Cc2cccc(Cl)c2)C1=O)c1cccc([N+](=O)[O-])c1 (stereo not given) | i | i | i | i | nt | i | nt | nt | nt | nt
O=C(NCCc1ccc(Cl)cc1)c1ccc2c(c1)OCO2 | 13 | 11 | i | i | i | i | 12 | 6.6 | 16 | i
CCOc1ccc(/C=N/Nc2ccccn2)cc1 | 17.4 | 5.8 | 6.0 | i | i | i | 18.1 | 10.1 | 19.1 | i
O=C(Cn1c(=O)cnc2ccccc21)NNC(=O)c1ccc(Cl)cc1 | i | i | i | i | i | i | nt | nt | nt | nt
O=C(N=Nc1c(O)[nH]c2ccccc12)Nc1ccccc1 | 17 | 5.5 | i | i | 5.6 | 1.2 | 16 | 7.1 | 13 | i
O=C(Nc1ccccc1O)c1ccc(NS(=O)(=O)c2cccc3cccnc23)cc1 | 84 | 54 | 19 | i | 18 | 2.3 | 91 | 38 | 89 | i | LXR ag=i;hcDAF12 ag=13
Cc1nn(-c2nnc(NC3CCCCC3)nn2)c(C)c1Br | 18 | 5.2 | 6.1 | i | i | 1.8 | 13 | 8.3 | 16 | i
CC(C)C[C@H]1COc2cccc(NCCO)c2S(=O)(=O)N1 | i | i | i | i | nt | i | nt | nt | nt | nt
Cc1nc(-c2ccccc2)sc1-c1ccn[nH]1 | 14.0 | 9.2 | 8.8 | i | i | i | 16.4 | 10.4 | 17.4 | i | LXR ag=i;hcDAF12 ag=i
CCCCN(C)C(=O)CSc1nnc(-c2cc(OC)c(OC)c(OC)c2)o1 | i | i | i | i | nt | i | nt | nt | nt | nt
CCOC(=O)C1=CCN(S(=O)(=O)c2ccc(Br)cc2)C1c1ccc(Br)cc1 (stereo not given) | i | i | i | i | nt | i | nt | nt | nt | nt
